{"source": "the supplement of paper PMC3724861", "note": "Shown is part of a subset that was picked to be rich in hits. How many sequences the whole screen found active is unknown. A number with no mark means an inactive call.", "data": [{"test_system": "T1, Caupolican (Caup) homeodomain DNA-binding domain", "T1 sequence": "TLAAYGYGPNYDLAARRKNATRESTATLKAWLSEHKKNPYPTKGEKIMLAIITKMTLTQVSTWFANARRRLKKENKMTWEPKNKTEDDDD", "test": "PBM E-score (8-mer, recovered from the published 9-mer minima) (E-score (dimensionless, -0.5 to 0.5)); Drosophila protein; higher = stronger relative binding preference, active = 0.31 or more", "description": "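Protein binding microarray (PBM): in vitro transcribed/translated Caupolican (Caup) homeodomain DNA-binding domain (residues 214-303) applied at 100 nM to a universal 8-mer PBM array (Agilent AMADID 015681). The 8-mer enrichment score (E-score, range -0.5 to 0.5) was computed, and each 9-mer score is the minimum E-score of its two constituent 8-mers. The E-score is the same for a 9-mer and its reverse complement; 0.31 is the stated binding threshold.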", "values": [{"sequence": "AAGTCTGT", "PBM E-score": 0.139}, {"sequence": "ACCTGTAT", "PBM E-score": 0.222}, {"sequence": "CTCATCTC", "PBM E-score": -0.158}, {"sequence": "GATGAACA", "PBM E-score": 0.196}, {"sequence": "CGTCGTCA", "PBM E-score": -0.0203}, {"sequence": "TATCTAGA", "PBM E-score": 0.0449}, {"sequence": "CGAATCTC", "PBM E-score": 0.0162}, {"sequence": "ATACGATA", "PBM E-score": 0.186}, {"sequence": "GGACAACA", "PBM E-score": "0.336 (active)"}, {"sequence": "CCTTGTAG", "PBM E-score": "0.322 (active)"}, {"sequence": "CTGTTATA", "PBM E-score": 0.187}, {"sequence": "GTAGGCAC", "PBM E-score": -0.096}, {"sequence": "CCTCCAAC", "PBM E-score": -0.102}, {"sequence": "AAGCGCGA", "PBM E-score": -0.033}, {"sequence": "ACGTTACG", "PBM E-score": 0.0614}, {"sequence": "CTACAGGA", "PBM E-score": 0.245}, {"sequence": "GAGCTAAC", "PBM E-score": -0.0389}, {"sequence": "CGTTGTAA", "PBM E-score": 0.261}, {"sequence": "CAGCTACG", "PBM E-score": -0.101}, {"sequence": "ACATGTTA", "PBM E-score": "0.452 (active)"}, {"sequence": "AGATTTTA", "PBM E-score": 0.0905}, {"sequence": "GTAGAGGA", "PBM E-score": 0.00507}, {"sequence": "GAGTGTAC", "PBM E-score": 0.121}, {"sequence": "CATGAACG", "PBM E-score": 0.0839}, {"sequence": "AACATGTC", "PBM E-score": "0.424 (active)"}, {"sequence": "GTCGATAA", "PBM E-score": 0.0563}, {"sequence": "ATTGTCTA", "PBM E-score": 0.194}, {"sequence": "CACAAGCA", "PBM E-score": 0.15}, {"sequence": "GTACAAAA", "PBM E-score": "0.323 (active)"}, {"sequence": "AATGTACT", "PBM E-score": 0.269}, {"sequence": "GCAAGTAA", "PBM E-score": 0.173}, {"sequence": "TATGTCGA", "PBM E-score": "0.323 (active)"}, {"sequence": "ACTTACAT", "PBM E-score": "0.339 (active)"}, {"sequence": "CTGTACGA", "PBM E-score": 0.203}, {"sequence": "AAAACATC", "PBM E-score": 0.305}, {"sequence": "ATCTTCGG", "PBM E-score": 0.00377}, {"sequence": "CCTGGCAA", "PBM E-score": -0.121}, {"sequence": "TGAGGCAA", "PBM E-score": -0.0847}, {"sequence": "CGTGTTAC", "PBM E-score": 0.282}, {"sequence": "CATTACAA", "PBM E-score": 0.288}, {"sequence": "CGGTTGTC", "PBM E-score": 0.185}, {"sequence": "GTCGTATA", "PBM E-score": 0.165}, {"sequence": "GTACTAAA", "PBM E-score": 0.229}, {"sequence": "ACGATGTC", "PBM E-score": 0.261}, {"sequence": "GCCTATCA", "PBM E-score": -0.108}, {"sequence": "TAACTACA", "PBM E-score": "0.348 (active)"}, {"sequence": "CAATTACC", "PBM E-score": -0.00996}, {"sequence": "CCCACGAG", "PBM E-score": -0.148}, {"sequence": "ACGTGTCT", "PBM E-score": 0.244}, {"sequence": "ACTTGAAC", "PBM E-score": 0.132}, {"sequence": "GGGCTTTA", "PBM E-score": -0.186}, {"sequence": "ATAGGCGA", "PBM E-score": -0.0622}, {"sequence": "AGCCCTTC", "PBM E-score": -0.22}, {"sequence": "CGCTTCAA", "PBM E-score": -0.0124}, {"sequence": "CACATATA", "PBM E-score": 0.251}, {"sequence": "ACACCACC", "PBM E-score": 0.0972}, {"sequence": "CGAGGTCA", "PBM E-score": -0.0898}]}]}
